A short description of experiment [1]: NCI Yeast Anticancer Drug Screen. Data for the rad50 strain (AID 155).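 Note: 0% = growth of vehicle-only cultures of the same strain.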 Conditions: S. cerevisiae rad50 strain growth inhibition; at 50.0 µM; active compounds read high. The essentials:
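Genetically altered yeast (DNA repair pathway); compound treatment; growth inhibition vs vehicle ctrl.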

A short description of experiment [2]: NCI Yeast Anticancer Drug Screen. Data for the mec2-1 strain (AID 157). Conditions: S. cerevisiae mec2-1 strain, at 50.0 µM, active compounds read high. The essentials:
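Using mec2-1 yeast: add compound, measure growth, express inhibition versus vehicle-treated cultures.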

Experiment [3] can be described thus: NCI Yeast Anticancer Drug Screen. Data for the sgs1 mgt1 strain (AID 161).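 Note: 0% = growth of cultures given vehicle only.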 Conditions: S. cerevisiae sgs1 mgt1 strain, at 50.0 µM, active compounds read high. The essentials:
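This yeast growth screen uses a strain with defined DNA-repair lesions; compound-treated growth is compared with vehicle-treated growth.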

Experiment [4] in a line: NCI Yeast Anticancer Drug Screen. Data for the cln2 rad14 strain (AID 165).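 Note: 0% = growth equal to vehicle treated cultures.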 The conditions noted are these: S. cerevisiae cln2 rad14 strain, at 50.0 µM, active compounds read high. In outline: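 Yeast strain cln2 rad14, bearing defects in cell cycle control and DNA repair, serves as the test system; values reflect growth inhibition compared with vehicle.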
Experiment [5] can be described thus: NCI Yeast Anticancer Drug Screen. Data for the bub3 strain (AID 167). The conditions noted are these: S. cerevisiae bub3 mutant strain, at 50.0 µM, active compounds read high. The essentials:
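Yeast carrying a defined mutation is treated with each compound, and growth is compared with that of vehicle-exposed cells to give inhibition.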

A short description of experiment [6]: NCI Yeast Anticancer Drug Screen. Data for the mlh1 rad18 strain (AID 175). Conditions: S. cerevisiae mlh1 rad18 strain growth inhibition; at 50.0 µM; active compounds read high. In outline: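 Steps: expose repair-defective yeast to compound; measure growth; express inhibition against vehicle-treated controls.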

About 79,000 compounds went through this panel and 15% of them were active in at least one assay; those are over-represented in the sample as a whole. Values without a mark were called inactive. Calls of active or inactive are those of the source. Cut-off read from the data, not from the text of the source: active = growth inhibition above about 70%; inactive = the rest.

As for `COc1cc(O)c2c(c1)C(=O)c1cc3c(c(O)c1C2=O)C(O)C(OC)C(C)(O)C3O` (stereo not given), the growth inhibition was 72.5% (active) in experiment [1]; 54.3% in experiment [2]; 72% (active) in experiment [3]; 42.6% in experiment [4]; 64.8% in experiment [5]; 68.2% in experiment [6].

Take `CCCCSCCO`: the growth inhibition was -0.65% in experiment [1]; -0.2% in experiment [2]; -4% in experiment [3]; -12.4% in experiment [4]; -4.4% in experiment [5]; 0.7% in experiment [6].

`COc1cc(C2c3cc4c(cc3OC(N3CCCC3)C2C)OCO4)cc(OC)c1OC` (stereo not given): the growth inhibition is 22.4% in experiment [1]; -0.5% in experiment [2]; -2.9% in experiment [3]; 5.75% in experiment [4]; 3.1% in experiment [5]; 6.55% in experiment [6].

With `CC(=O)O[C@@H]1CC[C@@]2(C)C(=O)C34C[C@@]5(C)C([C@@H](C)CCCC(C)C)CCC5(C)[C@](O)(O3)C(=O)[C@H]4C2C1(C)C` (stereo not given in full), the growth inhibition in experiment [1] is 18.4%; in experiment [2], 24.6%; in experiment [3], 11.5%; in experiment [4], 1.8%; in experiment [5], -0.05%; in experiment [6], 27.1%.

With `COc1cccc(N)c1`, the growth inhibition was 4.6% in experiment [1]; -11.8% in experiment [2]; -6.65% in experiment [3]; -2.75% in experiment [4]; -4.95% in experiment [5]; -10.2% in experiment [6].

Consider `CN1NC2=NCCN=C3NN(C)C(=NCCN=C1S2)S3`, for which the growth inhibition was -6.5% in experiment [1]; -10.1% in experiment [2]; -43.3% in experiment [3]; 9.15% in experiment [4]; -44.1% in experiment [5]; -36.2% in experiment [6].

Consider `NC(=O)c1ccccc1Sc1ccccc1C(N)=O`, for which the growth inhibition in experiment [1] was -4.6%; in experiment [2] it was 2.35%; in experiment [3], 5.4%; in experiment [4], 2.45%; in experiment [5], 1.65%; in experiment [6], 0.6%.

`CCOC1=C/C(=N\NC(N)=O)CCC1`: the growth inhibition in experiment [1] is 9.35%; in experiment [2], 7.2%; in experiment [3] it was -1.1%; in experiment [4], 27.8%; in experiment [5], 3.95%; in experiment [6], 0.1%.

In the case of `O=S(=O)(Cc1ccccc1)c1ncc(Cl)cn1`, the growth inhibition in experiment [1] is 8.9%; in experiment [2] it was 6.65%; in experiment [3], 13.2%; in experiment [4], -5.55%; in experiment [5], 16.9%; in experiment [6] it was 16.4%.

Turning to `C=CCNC(=O)C1C2C=CC(C2)C1C(=O)NCC=C` (stereo not given), the growth inhibition in experiment [1] was 4.95%; in experiment [2], -4.8%; in experiment [3], -21.9%; in experiment [4], -4.85%; in experiment [5], -7.95%; in experiment [6] it was 24.8%.

In the case of `CCCCCCCCn1c(N)c(C#N)cnc1=S`, the growth inhibition in experiment [1] was -27.9%; in experiment [2], 9.65%; in experiment [3] it was -3.45%; in experiment [4] it was -20.2%; in experiment [5], 12%; in experiment [6], 1.2%.

As for `O=C1ON=C(c2ccccc2)/C1=C\C=C\c1ccccc1`, the growth inhibition in experiment [1] is 18.2%; in experiment [2] it was 9.9%; in experiment [3] it was 1.45%; in experiment [4] it was 23.1%; in experiment [5] it was 35.6%; in experiment [6], 14.5%.

With `C=C(Br)CNC(=O)Nc1ccc(Cl)c(Cl)c1`, the growth inhibition in experiment [1] is -0.3%; in experiment [2] it was 16.1%; in experiment [3], 21.4%; in experiment [4], 5.7%; in experiment [5], 22.6%; in experiment [6] it was -86.2%.

In the case of `COc1ccc(/C=C2\CCC/C(=C\c3ccc(O)c(CN4CCCCC4)c3)C2=O)cc1`, the growth inhibition in experiment [1] is 89.2% (active); in experiment [2], 85.5% (active); in experiment [3] it was 91.2% (active); in experiment [4], 83% (active); in experiment [5] it was 89.1% (active); in experiment [6] it was 91.2% (active).

On to `S=C1NNC2(C(=S)N1)c1ccccc1-c1ccccc12`, for which the growth inhibition was 32.4% in experiment [1]; -11.2% in experiment [2]; 14.6% in experiment [3]; 5% in experiment [4]; 3.2% in experiment [5]; 55.4% in experiment [6].

For `CC[Si](C)(C)COC(N)=O`, the growth inhibition was -23.2% in experiment [1]; 8.1% in experiment [2]; -12.4% in experiment [3]; -1.55% in experiment [4]; -4.15% in experiment [5]; -37% in experiment [6].

Take `Cc1ccc(C)n1-c1ccc(OCC(N)=O)cc1`: the growth inhibition in experiment [1] is 16.3%; in experiment [2], 16.1%; in experiment [3], 12.7%; in experiment [4] it was -15.7%; in experiment [5] it was 12.6%; in experiment [6] it was 13.9%.

Consider `CCC1NC(=O)C(NC(=O)c2ncccc2O)C(C)OC(=O)C(c2ccccc2)NC(=O)C2CC(=O)CCN2C(=O)C(Cc2ccccc2)N(C)C(=O)C2CCCN2C1=O` (stereo not given), for which the growth inhibition was -6.9% in experiment [1]; -32.6% in experiment [2]; -29.1% in experiment [3]; -17.4% in experiment [4]; -6.45% in experiment [5]; 0.3% in experiment [6].

Turning to `CCC(O)(c1ccccc1)C(OC)c1ccccc1` (stereo not given), the growth inhibition in experiment [1] was 15.3%; in experiment [2], 5.35%; in experiment [3] it was 14.5%; in experiment [4], 7.25%; in experiment [5], -0.35%; in experiment [6] it was 21.1%.

Turning to `COc1cccc(N=Cc2ccc(C=Nc3cccc(OC)c3)cc2)c1`, the growth inhibition in experiment [1] was 5.95%; in experiment [2], -9.1%; in experiment [3], 11.1%; in experiment [4] it was -9.35%; in experiment [5], 27.7%; in experiment [6], -12.4%.
